# Publication PMC7862700, “An all-to-all approach to the identification of sequence-specific readers for epigenetic DNA modifications on cytosine”
# Legend:
# Test in all cases: DAPPL (digital affinity profiling via proximity ligation, sequencing); 10 mM Tris-HCl pH 7.5, 50 mM NaCl, 1 mM DTT, 4% glycerol, room temperature, 30 min; GST-TFs on glutathione beads, 16-mer random dsDNA library, 0.1% formaldehyde crosslink after washing; high values mean tight binding
# [1] = target: T1, FLI1 (Homo sapiens, UniProt Q01543 1-452); details: protein: recombinant; tags: N-terminal GST; dsDNA, one strand shown
# T1 sequence: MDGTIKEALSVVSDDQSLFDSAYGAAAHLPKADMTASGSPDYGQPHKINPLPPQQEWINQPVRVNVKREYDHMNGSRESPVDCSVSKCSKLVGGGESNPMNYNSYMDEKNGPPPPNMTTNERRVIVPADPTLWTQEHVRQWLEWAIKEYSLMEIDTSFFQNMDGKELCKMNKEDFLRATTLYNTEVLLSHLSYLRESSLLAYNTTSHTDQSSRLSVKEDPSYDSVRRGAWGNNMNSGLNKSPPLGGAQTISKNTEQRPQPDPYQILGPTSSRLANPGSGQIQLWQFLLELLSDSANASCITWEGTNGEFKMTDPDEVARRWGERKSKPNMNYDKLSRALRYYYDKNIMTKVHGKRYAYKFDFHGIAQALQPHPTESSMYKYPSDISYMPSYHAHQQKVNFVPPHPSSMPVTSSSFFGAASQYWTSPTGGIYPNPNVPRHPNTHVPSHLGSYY
# Summary of the method: (§1)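 In yeast, human transcription factors were expressed with a GST fusion, then pulled down on glutathione beads and given DNA barcodes. Pooled with a tag-only sample, they were exposed to 200 nmole of a 16-mer random double-stranded DNA library (Tris/NaCl/DTT/glycerol buffer, room temperature, 30 min), washed, crosslinked with 0.1% formaldehyde, proximity-ligated using BsaI/T4 ligase for 1 h at 37 °C, PCR-amplified and read on an Illumina NextSeq500. Each hexamer's frequency of reads for a factor, divided by the matching frequency for the tag-only sample, gives the binding signal.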
# [2] = target: T2, ELK1 (Homo sapiens, UniProt P19419 1-428); details: protein: recombinant; tags: N-terminal GST; dsDNA, one strand shown
# T2 sequence: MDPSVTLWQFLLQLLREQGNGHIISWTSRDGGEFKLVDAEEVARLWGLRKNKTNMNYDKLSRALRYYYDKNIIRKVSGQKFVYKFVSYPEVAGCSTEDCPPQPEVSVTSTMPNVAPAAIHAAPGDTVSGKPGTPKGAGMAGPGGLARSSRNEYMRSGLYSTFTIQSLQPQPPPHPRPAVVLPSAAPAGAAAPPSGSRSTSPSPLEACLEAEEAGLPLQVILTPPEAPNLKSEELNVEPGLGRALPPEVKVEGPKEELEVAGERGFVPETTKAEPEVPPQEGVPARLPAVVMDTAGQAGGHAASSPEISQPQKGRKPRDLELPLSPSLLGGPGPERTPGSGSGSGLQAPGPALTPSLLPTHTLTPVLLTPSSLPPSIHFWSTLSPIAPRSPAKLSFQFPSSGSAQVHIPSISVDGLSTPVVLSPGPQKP
# Summary of the method: as §1
# [3] = target: T3, GABPA (Homo sapiens, UniProt Q06546 1-454); details: protein: recombinant; tags: N-terminal GST; dsDNA, one strand shown
# T3 sequence: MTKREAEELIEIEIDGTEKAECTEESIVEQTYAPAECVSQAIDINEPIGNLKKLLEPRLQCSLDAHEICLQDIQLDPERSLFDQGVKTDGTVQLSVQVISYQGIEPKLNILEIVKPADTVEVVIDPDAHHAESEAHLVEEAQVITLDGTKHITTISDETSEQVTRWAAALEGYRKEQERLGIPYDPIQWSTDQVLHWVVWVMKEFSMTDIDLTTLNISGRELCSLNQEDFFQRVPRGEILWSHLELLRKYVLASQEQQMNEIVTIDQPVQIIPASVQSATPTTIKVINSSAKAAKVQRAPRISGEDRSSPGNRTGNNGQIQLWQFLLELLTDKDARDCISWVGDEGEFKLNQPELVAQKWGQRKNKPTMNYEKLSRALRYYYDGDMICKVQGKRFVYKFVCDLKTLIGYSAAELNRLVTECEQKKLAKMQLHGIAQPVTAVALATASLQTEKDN
# Summary of the method: as §1
# [4] = target: T4, ERG (Homo sapiens, UniProt P11308 1-479); details: protein: recombinant; tags: N-terminal GST; dsDNA, one strand shown
# T4 sequence: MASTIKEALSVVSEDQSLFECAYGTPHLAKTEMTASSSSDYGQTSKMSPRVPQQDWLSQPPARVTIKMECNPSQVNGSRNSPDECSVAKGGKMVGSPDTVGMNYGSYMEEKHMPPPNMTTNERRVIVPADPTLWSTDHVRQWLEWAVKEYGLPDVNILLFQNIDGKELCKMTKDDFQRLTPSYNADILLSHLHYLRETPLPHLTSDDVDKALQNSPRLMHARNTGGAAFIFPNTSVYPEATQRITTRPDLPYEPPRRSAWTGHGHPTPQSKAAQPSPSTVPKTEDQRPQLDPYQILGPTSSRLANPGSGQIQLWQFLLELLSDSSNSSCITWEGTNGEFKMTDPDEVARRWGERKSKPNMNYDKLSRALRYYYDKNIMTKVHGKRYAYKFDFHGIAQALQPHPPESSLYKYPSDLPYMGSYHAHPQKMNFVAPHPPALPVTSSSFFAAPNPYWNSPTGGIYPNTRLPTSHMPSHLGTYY
# Summary of the method: as §1
# [5] = target: ELF1 (Homo sapiens, UniProt P32519 1-619); details: protein: recombinant; tags: N-terminal GST; dsDNA, one strand shown
# Chain of ELF1 (P32519 whole entry): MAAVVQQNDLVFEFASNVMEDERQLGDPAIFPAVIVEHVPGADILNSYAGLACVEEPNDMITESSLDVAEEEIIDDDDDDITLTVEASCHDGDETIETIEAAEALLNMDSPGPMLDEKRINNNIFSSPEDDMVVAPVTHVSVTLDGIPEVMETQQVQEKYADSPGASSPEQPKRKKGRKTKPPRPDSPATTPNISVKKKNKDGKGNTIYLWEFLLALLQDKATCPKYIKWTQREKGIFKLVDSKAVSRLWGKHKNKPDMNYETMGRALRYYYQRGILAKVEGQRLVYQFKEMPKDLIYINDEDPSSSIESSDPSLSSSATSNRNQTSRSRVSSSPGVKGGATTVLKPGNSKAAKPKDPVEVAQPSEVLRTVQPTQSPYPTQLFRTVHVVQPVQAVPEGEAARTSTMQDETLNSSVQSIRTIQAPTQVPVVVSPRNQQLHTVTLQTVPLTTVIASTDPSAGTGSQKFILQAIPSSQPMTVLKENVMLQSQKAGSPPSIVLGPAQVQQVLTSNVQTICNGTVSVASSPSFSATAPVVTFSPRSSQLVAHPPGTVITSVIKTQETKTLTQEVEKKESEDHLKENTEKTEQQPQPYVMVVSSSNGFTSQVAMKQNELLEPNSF
# Summary of the method: as §1
# [6] = target: T5, EHF (Homo sapiens, UniProt Q9NZC4 1-300); details: protein: recombinant; tags: N-terminal GST; dsDNA, one strand shown
# T5 sequence: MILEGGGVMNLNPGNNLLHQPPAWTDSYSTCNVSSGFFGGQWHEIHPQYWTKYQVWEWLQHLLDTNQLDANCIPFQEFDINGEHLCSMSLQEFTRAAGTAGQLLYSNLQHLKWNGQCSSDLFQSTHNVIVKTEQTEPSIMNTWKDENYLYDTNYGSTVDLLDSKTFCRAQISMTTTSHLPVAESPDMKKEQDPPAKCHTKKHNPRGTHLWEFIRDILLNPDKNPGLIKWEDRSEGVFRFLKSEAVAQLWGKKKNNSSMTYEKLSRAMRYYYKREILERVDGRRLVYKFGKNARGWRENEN
# Summary of the method: as §1
# [7] = target: SPI1 (Homo sapiens, UniProt P17947 1-270); details: protein: recombinant; tags: N-terminal GST; dsDNA, one strand shown
# Summary of the method: as §1
# [8] = target: SPIB (Homo sapiens, UniProt Q01892 1-262); details: protein: recombinant; tags: N-terminal GST; dsDNA, one strand shown
# Chain of SPIB (Q01892 whole entry): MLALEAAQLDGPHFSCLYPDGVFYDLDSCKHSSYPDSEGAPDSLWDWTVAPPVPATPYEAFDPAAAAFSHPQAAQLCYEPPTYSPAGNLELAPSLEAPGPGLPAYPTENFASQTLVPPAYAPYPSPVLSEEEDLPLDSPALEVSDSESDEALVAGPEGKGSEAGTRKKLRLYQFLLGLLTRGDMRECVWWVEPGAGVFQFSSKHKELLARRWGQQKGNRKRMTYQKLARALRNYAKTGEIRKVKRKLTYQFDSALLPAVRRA
# Summary of the method: as §1
# [9] = target: T6, ELK3 (Homo sapiens, UniProt P41970 1-407); details: protein: recombinant; tags: N-terminal GST; dsDNA, one strand shown
# T6 sequence: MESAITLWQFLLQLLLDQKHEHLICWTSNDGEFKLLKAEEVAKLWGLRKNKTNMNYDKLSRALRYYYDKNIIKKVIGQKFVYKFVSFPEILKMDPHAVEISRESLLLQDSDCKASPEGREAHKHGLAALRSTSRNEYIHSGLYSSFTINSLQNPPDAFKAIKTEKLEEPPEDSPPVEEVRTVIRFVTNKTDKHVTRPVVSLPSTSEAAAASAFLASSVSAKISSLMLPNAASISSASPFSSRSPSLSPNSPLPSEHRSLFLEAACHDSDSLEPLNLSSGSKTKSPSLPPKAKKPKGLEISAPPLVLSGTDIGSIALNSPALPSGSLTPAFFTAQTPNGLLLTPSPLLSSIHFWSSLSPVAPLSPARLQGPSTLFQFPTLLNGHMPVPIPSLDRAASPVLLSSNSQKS
# Summary of the method: as §1
# [10] = target: T7, FEV (Homo sapiens, UniProt Q99581 1-238); details: protein: recombinant; tags: N-terminal GST; dsDNA, one strand shown
# T7 sequence: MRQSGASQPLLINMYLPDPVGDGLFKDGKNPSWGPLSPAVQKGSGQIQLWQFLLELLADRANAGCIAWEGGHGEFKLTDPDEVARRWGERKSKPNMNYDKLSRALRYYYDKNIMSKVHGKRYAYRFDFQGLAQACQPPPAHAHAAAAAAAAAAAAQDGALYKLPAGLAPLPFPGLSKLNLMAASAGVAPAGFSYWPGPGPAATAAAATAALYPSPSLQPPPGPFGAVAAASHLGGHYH
# Summary of the method: as §1
# [11] = target: ETV5 (Homo sapiens, UniProt P41161 1-510); details: protein: recombinant; tags: N-terminal GST; dsDNA, one strand shown
# Chain of ETV5 (P41161 whole entry): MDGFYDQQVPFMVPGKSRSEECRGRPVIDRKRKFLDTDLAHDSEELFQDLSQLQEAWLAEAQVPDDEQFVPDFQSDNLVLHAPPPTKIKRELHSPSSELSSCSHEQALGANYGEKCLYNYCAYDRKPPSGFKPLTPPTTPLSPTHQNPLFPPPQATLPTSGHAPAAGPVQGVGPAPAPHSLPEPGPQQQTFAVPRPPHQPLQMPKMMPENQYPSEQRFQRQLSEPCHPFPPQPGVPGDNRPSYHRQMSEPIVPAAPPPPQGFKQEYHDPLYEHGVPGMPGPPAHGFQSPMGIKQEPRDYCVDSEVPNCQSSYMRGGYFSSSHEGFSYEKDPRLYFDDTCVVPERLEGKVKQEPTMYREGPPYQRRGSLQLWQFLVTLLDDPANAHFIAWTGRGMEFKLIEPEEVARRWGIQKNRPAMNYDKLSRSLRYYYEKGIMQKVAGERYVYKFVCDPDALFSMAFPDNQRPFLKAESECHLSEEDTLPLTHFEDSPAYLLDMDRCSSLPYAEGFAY
# Summary of the method: as §1
# [12] = target: HSF1 (Homo sapiens, UniProt Q00613 1-529); details: protein: recombinant; tags: N-terminal GST; chain copies: 3; dsDNA, one strand shown
# Chain of HSF1 (Q00613 whole entry): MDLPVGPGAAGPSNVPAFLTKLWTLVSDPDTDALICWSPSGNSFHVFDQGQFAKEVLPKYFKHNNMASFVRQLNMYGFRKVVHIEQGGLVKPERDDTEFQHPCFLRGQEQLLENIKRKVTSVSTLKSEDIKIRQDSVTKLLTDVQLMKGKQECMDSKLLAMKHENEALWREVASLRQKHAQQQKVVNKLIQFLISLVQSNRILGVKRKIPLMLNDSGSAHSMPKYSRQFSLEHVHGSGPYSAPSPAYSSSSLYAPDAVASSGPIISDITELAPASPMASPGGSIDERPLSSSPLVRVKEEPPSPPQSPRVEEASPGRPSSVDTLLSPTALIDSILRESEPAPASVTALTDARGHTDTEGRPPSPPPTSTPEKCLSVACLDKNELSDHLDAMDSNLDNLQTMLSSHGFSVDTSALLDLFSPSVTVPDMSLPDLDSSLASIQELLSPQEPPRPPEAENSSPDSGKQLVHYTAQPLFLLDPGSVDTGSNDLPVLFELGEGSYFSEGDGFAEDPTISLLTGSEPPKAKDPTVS
# Summary of the method: as §1
# [13] = target: T8, SPIC (Homo sapiens, UniProt Q8N5J4 1-248); details: protein: recombinant; tags: N-terminal GST; dsDNA, one strand shown
# T8 sequence: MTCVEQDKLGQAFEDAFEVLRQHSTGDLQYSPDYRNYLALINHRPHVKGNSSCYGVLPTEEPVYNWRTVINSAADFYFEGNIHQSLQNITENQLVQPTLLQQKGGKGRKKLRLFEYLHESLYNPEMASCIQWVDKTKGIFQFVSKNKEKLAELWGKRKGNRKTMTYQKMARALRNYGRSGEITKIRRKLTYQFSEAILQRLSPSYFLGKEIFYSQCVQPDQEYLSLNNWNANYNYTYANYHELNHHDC
# Summary of the method: as §1
# [14] = target: ELF4 (Homo sapiens, UniProt Q99607 1-663); details: protein: recombinant; tags: N-terminal GST; dsDNA, one strand shown
# Chain of ELF4 (Q99607 whole entry): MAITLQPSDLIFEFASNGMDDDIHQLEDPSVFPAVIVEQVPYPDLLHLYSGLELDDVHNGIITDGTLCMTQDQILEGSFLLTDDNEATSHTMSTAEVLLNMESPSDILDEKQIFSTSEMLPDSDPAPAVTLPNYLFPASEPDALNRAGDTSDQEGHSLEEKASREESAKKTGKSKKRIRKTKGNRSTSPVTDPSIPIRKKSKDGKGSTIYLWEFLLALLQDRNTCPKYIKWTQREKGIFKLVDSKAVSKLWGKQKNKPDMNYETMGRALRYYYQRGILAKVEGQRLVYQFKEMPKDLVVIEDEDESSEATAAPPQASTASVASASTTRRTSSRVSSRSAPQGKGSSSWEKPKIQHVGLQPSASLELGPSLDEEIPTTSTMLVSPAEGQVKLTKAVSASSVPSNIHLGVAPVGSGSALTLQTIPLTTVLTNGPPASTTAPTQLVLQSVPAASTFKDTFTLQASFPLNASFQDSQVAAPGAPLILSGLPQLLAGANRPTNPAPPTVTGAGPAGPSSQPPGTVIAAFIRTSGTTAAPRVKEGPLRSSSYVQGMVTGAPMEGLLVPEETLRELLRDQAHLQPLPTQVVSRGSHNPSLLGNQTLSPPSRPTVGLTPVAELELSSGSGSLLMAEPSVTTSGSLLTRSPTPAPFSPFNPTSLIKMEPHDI
# Summary of the method: as §1
# [15] = target: T9, ELK4 (Homo sapiens, UniProt P28324-2 1-405); details: protein: recombinant; tags: N-terminal GST; dsDNA, one strand shown
# T9 sequence: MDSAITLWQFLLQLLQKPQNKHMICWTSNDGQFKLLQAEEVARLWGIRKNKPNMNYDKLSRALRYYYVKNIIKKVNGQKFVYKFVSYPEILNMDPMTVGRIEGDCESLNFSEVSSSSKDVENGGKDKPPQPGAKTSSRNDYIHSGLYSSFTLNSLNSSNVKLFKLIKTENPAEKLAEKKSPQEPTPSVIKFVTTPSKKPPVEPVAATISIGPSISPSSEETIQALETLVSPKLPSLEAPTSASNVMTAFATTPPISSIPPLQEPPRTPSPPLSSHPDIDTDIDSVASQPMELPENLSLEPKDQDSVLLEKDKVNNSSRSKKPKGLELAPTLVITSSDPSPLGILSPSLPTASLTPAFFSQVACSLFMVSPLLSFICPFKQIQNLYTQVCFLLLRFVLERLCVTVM
# Summary of the method: as §1
# [16] = target: T10, ETV2 (Homo sapiens, UniProt O00321 1-342); details: protein: recombinant; tags: N-terminal GST; dsDNA, one strand shown
# T10 sequence: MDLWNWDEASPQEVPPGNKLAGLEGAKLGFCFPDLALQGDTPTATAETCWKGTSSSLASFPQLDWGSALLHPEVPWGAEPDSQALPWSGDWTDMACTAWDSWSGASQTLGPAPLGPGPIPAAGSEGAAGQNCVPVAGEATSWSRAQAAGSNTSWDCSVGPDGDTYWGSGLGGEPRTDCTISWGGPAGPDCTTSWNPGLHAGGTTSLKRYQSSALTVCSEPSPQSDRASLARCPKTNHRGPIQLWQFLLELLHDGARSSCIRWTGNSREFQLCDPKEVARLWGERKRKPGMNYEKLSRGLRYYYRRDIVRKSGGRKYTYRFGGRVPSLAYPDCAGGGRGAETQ
# Summary of the method: as §1
# [17] = target: T11, ELF3 (Homo sapiens, UniProt P78545 1-371); details: protein: recombinant; tags: N-terminal GST; dsDNA, one strand shown
# T11 sequence: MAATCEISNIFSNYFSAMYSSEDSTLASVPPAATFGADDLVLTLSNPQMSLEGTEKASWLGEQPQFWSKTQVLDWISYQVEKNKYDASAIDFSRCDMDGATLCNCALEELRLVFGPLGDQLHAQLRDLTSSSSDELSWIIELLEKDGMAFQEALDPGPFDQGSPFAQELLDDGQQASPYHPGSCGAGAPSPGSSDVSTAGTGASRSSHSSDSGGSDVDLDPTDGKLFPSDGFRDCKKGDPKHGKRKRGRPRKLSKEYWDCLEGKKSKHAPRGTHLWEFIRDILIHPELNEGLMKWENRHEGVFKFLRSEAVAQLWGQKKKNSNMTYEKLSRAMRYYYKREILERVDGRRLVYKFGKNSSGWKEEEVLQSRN
# Summary of the method: as §1
# [18] = target: CRX (Homo sapiens, UniProt O43186 1-299); details: protein: recombinant; tags: N-terminal GST; dsDNA, one strand shown
# Chain of CRX (O43186 whole entry): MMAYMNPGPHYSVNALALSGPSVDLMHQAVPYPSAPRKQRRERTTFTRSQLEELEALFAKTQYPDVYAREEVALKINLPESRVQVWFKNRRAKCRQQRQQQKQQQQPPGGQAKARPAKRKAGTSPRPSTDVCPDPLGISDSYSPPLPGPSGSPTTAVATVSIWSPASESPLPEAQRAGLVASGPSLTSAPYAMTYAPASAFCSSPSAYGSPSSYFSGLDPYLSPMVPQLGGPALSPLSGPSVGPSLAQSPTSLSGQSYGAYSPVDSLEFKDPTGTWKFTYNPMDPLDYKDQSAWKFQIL
# Summary of the method: as §1
# [19] = target: ETV1 (Homo sapiens, UniProt P50549 1-477); details: protein: recombinant; tags: N-terminal GST; dsDNA, one strand shown
# Chain of ETV1 (P50549 whole entry): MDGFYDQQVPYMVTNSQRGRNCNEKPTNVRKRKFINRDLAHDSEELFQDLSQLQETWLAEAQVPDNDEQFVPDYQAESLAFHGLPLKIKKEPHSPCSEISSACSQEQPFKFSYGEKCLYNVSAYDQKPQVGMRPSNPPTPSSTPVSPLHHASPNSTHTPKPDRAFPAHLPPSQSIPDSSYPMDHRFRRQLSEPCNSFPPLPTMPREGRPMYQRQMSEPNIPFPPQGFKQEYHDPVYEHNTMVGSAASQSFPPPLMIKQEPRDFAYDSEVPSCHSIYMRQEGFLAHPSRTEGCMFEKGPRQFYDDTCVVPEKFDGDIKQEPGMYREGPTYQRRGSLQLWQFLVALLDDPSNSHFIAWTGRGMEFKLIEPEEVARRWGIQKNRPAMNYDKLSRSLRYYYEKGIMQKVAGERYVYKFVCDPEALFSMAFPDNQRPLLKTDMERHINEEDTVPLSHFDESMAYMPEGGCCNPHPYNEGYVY
# Summary of the method: as §1
sequence,measurement,setting,value
TAACCT,binding signal,[1],"1.2 fold enrichment (6-mer frequency, TF over GST control)"
same,binding signal,[2],"1.32 fold enrichment (6-mer frequency, TF over GST control)"
same,binding signal,[3],"1.35 fold enrichment (6-mer frequency, TF over GST control)"
same,binding signal,[4],"1.12 fold enrichment (6-mer frequency, TF over GST control)"
same,binding signal,[5],"1.35 fold enrichment (6-mer frequency, TF over GST control)"
same,binding signal,[6],"1.29 fold enrichment (6-mer frequency, TF over GST control)"
same,binding signal,[7],"1.29 fold enrichment (6-mer frequency, TF over GST control)"
same,binding signal,[8],"1.31 fold enrichment (6-mer frequency, TF over GST control)"
same,binding signal,[9],"1.43 fold enrichment (6-mer frequency, TF over GST control)"
same,binding signal,[10],"1.3 fold enrichment (6-mer frequency, TF over GST control)"
same,binding signal,[11],"1.29 fold enrichment (6-mer frequency, TF over GST control)"
same,binding signal,[12],"1.44 fold enrichment (6-mer frequency, TF over GST control)"
same,binding signal,[13],"1.17 fold enrichment (6-mer frequency, TF over GST control)"
same,binding signal,[14],"1.33 fold enrichment (6-mer frequency, TF over GST control)"
same,binding signal,[15],"1.46 fold enrichment (6-mer frequency, TF over GST control)"
same,binding signal,[16],"1.13 fold enrichment (6-mer frequency, TF over GST control)"
same,binding signal,[17],"1.29 fold enrichment (6-mer frequency, TF over GST control)"
same,binding signal,[18],"1.67 fold enrichment (6-mer frequency, TF over GST control)"
same,binding signal,[19],"1.31 fold enrichment (6-mer frequency, TF over GST control)"
